# Only some compounds are listed: those with a hit (about 13% of all), similar ones and a draw of the others.
# HADH2 inhib: qHTS Assay for Inhibitors of HADH2 (Hydroxyacyl-Coenzyme A Dehydrogenase, Type II); Potency, µM (top dose mostly 57.1 µM), inactives show at the highest dose activity change, negative = inhibition, hits mostly inhibitors; 3.4% of 73,000 active; recombinant HADH2, NADH fluorescence, beta-hydroxybutyryl-CoA; AID 886, 2007; 3-hydroxyacyl-CoA dehydrogenase type-2 (Homo sapiens), Q99714; further: potency means the concentration at half of the fitted maximal effect; on the % scale 0 is the no-effect control and ±100 the full control effect; nearly all actives have a fitted effect of over 60% in size
#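 Read-out: 360 nm excitation, 450 nm emission, kinetic over 4 min. Conditions: His-tagged human HADH2 20 nM, pH 9.0 Tris with Tween-20, 1 mM NAD+, 90 uM beta-hydroxybutyryl-CoA.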
# HSD17B inhib: qHTS Assay for Inhibitors of HSD17B4, hydroxysteroid (17-beta) dehydrogenase 4. 3-hydroxyacyl-CoA dehydrogenase type-2 (Homo sapiens), Q99714. recombinant HSD17B10, NADH fluorescence kinetic. Potency, µM (titrated, usually from 57.1 µM), for the others: at the highest dose activity change, negative = inhibition, hits mostly inhibitors. 7.6% of 75,000 active;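 further: the protocol describes HADH2 (HSD17B10) and not the HSD17B4 of the title; potency means the concentration at half of the fitted maximal effect; on the % scale 0 is the no-effect control and ±100 the full control effect; nearly all actives have a fitted effect of over 70% in size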
#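 Activity followed as NADH fluorescence increase (ex 360, em 450 nm) every 30 seconds for 4 min, using final 90 uM beta-hydroxybutyryl CoA and 1 mM NAD+. Recombinant His-tagged enzyme, 20 nM, pH 9.0 Tris buffer, 15 min compound preincubation.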
# AID923: qHTS Assay for Allosteric/Competitive Inhibitors of Caspase-1: Spectroscopic Profiling in AFC Spectral Region; compound fluorescence, AFC spectral region (405/520 nm); Potency, µM (top dose mostly 57.5 µM), for the others: top-dose fluorescence increase, most hits filed as activators; 1.1% of 75,000 active; AID 923, 2007; further: potency means the concentration at half of the fitted maximal effect; 0% is about no effect
#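 Baseline compound fluorescence (AFC region, 405 nm ex/520 nm em) taken from the intercept of kinetic reads with 50 nM caspase-1 and 5 uM Ac-WEHD-AFC; normalized to an on-plate AFC standard curve; compounds titrated up to 57 uM.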
# 4MU fluor: qHTS Assay for Spectroscopic Profiling in 4-MU Spectral Region | max dye-equivalent concentration, M | compound autofluorescence, 340/450 nm, 4-MU equivalents; stronger effect = higher value | 11% of 59,000 active; in the data active means max dye-equivalent concentration above about 10 nM; inconclusive means mostly about 1.1 nM to 9.6 nM
#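 Compounds in 100 mM Tris, pH 8.0, incubated 15 min at room temperature, then fluorescence read at 340 nm excitation/450 nm emission. Signal converted to 4-MU dye-equivalent concentration using an on-plate six-point 4-MU standard curve.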
# GBA mod: Glucocerebrosidase | Lysosomal acid glucosylceramidase (Homo sapiens), P04062 | Potency, µM | AID 360, 2006 | 1.1% of 48,000 active | purified enzyme, resorufin glucoside fluorescence (screen aimed at inhibitors), 20 min; in the data active means potency below about 15 µM; inconclusive means mostly about 16 µM to 33 µM;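 further: potency means the concentration at half of the fitted maximal effect; the screen sought inhibitors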
# Target sequence (P04062 whole entry, looked up): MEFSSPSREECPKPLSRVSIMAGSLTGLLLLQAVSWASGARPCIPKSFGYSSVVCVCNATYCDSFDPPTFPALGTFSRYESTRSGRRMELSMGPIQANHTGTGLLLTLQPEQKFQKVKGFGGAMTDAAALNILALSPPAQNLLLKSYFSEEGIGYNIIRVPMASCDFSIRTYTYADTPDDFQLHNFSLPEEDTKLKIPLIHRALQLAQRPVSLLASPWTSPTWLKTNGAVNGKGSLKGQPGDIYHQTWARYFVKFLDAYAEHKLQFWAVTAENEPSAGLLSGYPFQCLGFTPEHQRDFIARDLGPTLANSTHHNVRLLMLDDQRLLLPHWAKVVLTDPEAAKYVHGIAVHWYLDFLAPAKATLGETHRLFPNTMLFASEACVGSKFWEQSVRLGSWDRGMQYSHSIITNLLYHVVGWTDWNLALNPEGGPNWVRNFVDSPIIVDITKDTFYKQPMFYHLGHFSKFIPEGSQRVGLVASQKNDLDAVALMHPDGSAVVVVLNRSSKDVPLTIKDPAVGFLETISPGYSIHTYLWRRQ
#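 Compounds titrated against 0.2 nM normal enzyme, 30 uM resorufin beta-D-glucopyranoside substrate, citrate/phosphate buffer with taurocholate and tween-20, pH 5.9. Reaction ran 20 min at room temperature; fluorescence (Ex 548/Em 600) gave AC50.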
# A350 autofl: qHTS Assay for Spectroscopic Profiling in A350 Spectral Region; Compound autofluorescence, 340/450 nm, Alexa 350 dye-equivalents; stronger effect = higher value; max dye-equivalent concentration, M; 11% of 59,000 active; AID 590, 2007; in the data active means max dye-equivalent concentration above about 10 nM; inconclusive means mostly about 1.1 nM to 9.6 nM
# An asterisk follows results filed as active; i = inactive; ? = inconclusive; . = not tested or not shown; [ ] = remark or other dose. Unless noted, the call rests on the fitted dose curve; in most records, active means well fitted curve in the direction sought with a large enough effect; inconclusive means small, poorly fitted or top-dose-only effect, or another doubt; inactive means no such curve, though single readings can be large; an effect the other way counts as inactive or inconclusive.
SMILES,HADH2 inhib,HSD17B inhib,AID923,4MU fluor,GBA mod,A350 autofl
N#CC12CCCCC1CC1CCCCC1(C#N)N2Cc1ccccn1 (stereo not given),.,.,.,3.2e-06M*,.,3.6e-06M*
COc1ccccc1Nc1nc(N)nc(CN2CCN(c3ccccc3)CC2)n1,9%,-7%,0%,i,6.8*,i
CN1CCN(c2ncc3ncc(=O)n(C4CC4)c3n2)CC1,24%,?,20%,?,.,?
C=CCOc1cccc(C2/C(=C(/O)c3ccccc3)C(=O)C(=O)N2CCCN2CCOCC2)c1 (stereo not given),8%,13%,0%,i,>77,?
CCN1C(=O)/C(=C/N2CCc3ccccc32)SC1=S,13%,2%,4%,i,>77,?
O=C(N/N=C1/C[C@@H](O)[C@@H](O)[C@@H]2[C@@H]3C(=O)N(C4CCCCC4)C(=O)[C@H]3CC[C@@H]12)OCc1ccccc1,-3%[11.4 µM],6%[11.4 µM],-2%[11.5 µM],.,.,.
COc1cc(NC(=O)c2ccc3c(c2)OCO3)c2ncccc2c1,-27%,25µM*,-2%,6.8e-08M*,>77,6.5e-08M*
COc1ccc(CNC(=O)c2cccc(N(C)C)c2)cc1,?,-23%,-1%,1e-08M*,>77,1.2e-08M*
Cc1cc(NC(=O)CSc2ccc(-c3nc4cc(C)c(C)cc4[nH]3)cn2)no1,?,16µM*,-1%,8e-08M*,>77,8e-08M*
Cc1c(O)c(=O)c2ccccc2n1C,?,3.2µM*,-2%[11.5 µM],.,.,.
CCOc1cc(C2CC(=O)N3CN(C4CCCCC4)CSC3=C2C#N)ccc1O (stereo not given),3.2µM*,?,0%,.,.,.
Cc1nc(-c2cccc(S(=O)(=O)N3CC(C)OC(C)C3)c2)cs1 (stereo not given),-12%,-1%,-2%,i,>77,i
CCCC1=C(C(=O)OCC)C(c2ccc(NC(C)=O)cc2)NC(=O)N1 (stereo not given),-8%,32µM*,-2%,5.3e-08M*,i,4.4e-08M*
CCN(Cc1ccccc1)c1ccccc1,-1%,2%,3%,.,.,.
CCOC(=O)c1cc2sc(C)cc2n1C(C)C(=O)OCC (stereo not given),-2%,-8%,1%,i,>77,i
O=C(O)c1cccc(N2CCCC2=O)c1,2%,3%,0%,i,>77,i
CCOC(=O)C1CCN(c2nc(-c3ccccc3)nc3c2oc2ccccc23)CC1,?,32µM*,-2%,?,7.4*,?
COc1ccc2ccccc2c1C1CC(=O)N2CN(C3CCCCC3)CSC2=C1C#N (stereo not given),1.6µM*,16µM*,-2%,.,.,.
Cc1nc(-c2cccc(S(=O)(=O)N3CCOCC3)c2)cs1,1µM*,?,9%,2.3e-07M*,>77,3e-07M*
CCOC1(OCC)N=C(N)C2(C#N)C(c3ccc(NC(C)=O)cc3)C12C#N (stereo not given),-15%,-10%,8%,?,.,?
COc1ccccc1CN1CCCC2(CCN(C(C)=O)CC2)C1,9%,0%,1%,i,.,i
COC(=O)N1CCC[C@@]2(CCN(Cc3nccs3)C2)C1,4%,8%,2%,i,.,i
COc1ccc2ccccc2c1C1CC(=O)N2CN(Cc3ccco3)CSC2=C1C#N (stereo not given),1.3µM*,25µM*,0%,.,.,.
O[C@H](C[C@@H]1CCCCN1)c1ccc2c(c1)oc1ccccc12,20%[11.4 µM],0%[11.4 µM],1%[11.5 µM],i,.,i
O=C(NCC(F)(F)F)N1CCOCC1,.,.,.,i,.,i
SMILES,HADH2 inhib,HSD17B inhib,AID923,4MU fluor,GBA mod,A350 autofl
Cc1cc(NC2C3CC4CC(C3)CC2C4)n2nnnc2n1 (stereo not given),-30%,3%,10%,i,>77,i
COc1ccc(NC(=O)c2ccc3c(c2)OCO3)cc1Cl,7%,32µM*,-2%,i,>77,i
CCOC(=O)c1cnc(-n2nc(C)cc2C)nc1NCc1ccc2c(c1)OCO2,6%,-1%,1%,i,>77,i
COc1ccccc1Nc1nc(N)nc(CN2CCCCCC2)n1,6%,8%,2%,i,.,i
COc1ccccc1N1CCN(Cc2nc(N)nc(Nc3ccccc3)n2)CC1,21%,7%,2%,4.4e-08M*,4.8*,4.3e-08M*
OC[C@H]1O[C@@H](n2cnc3c(NCc4ccccc4)ncnc32)[C@H](O)[C@@H]1O,.,17%,0%,.,.,.
CCOC(=O)c1cnc(-n2nc(C)cc2C)nc1NCCc1ccccc1,16%,25µM*,4%,i,>77,i
CCN1C(=O)/C(=C\N2CCCc3ccccc32)SC1=S,-15%,-4%,1%,1.4e-08M*,>77,1.5e-08M*
CCOC(=O)C1CCN(S(=O)(=O)c2ccc(OCC)cc2)CC1,-6%,-1%,0%,i,>77,i
O=S(=O)(c1ccccc1)N1CN2CN(C1)CN(S(=O)(=O)c1ccccc1)C2,8%[11.4 µM],2%[11.4 µM],-2%[11.5 µM],i,.,i
N#CC1=C(N)N2C(=C(C#N)C13CCCCC3)SC1CCCCC12O (stereo not given),1%,115%,1%,i,.,i
Cc1cc(NC(=O)CSc2ccc3nnc(-c4ccc(F)cc4)n3n2)no1,-13%,32µM*,4%,1.8e-08M*,>77,2.2e-08M*
N#CC12CCCCC1CC1CCCCC1(C#N)N2CCO (stereo not given),15%,5%,5%,i,>77,i
CCOc1ccc(-c2nc3n(c(=O)c2C#N)CCCS3)cc1,-2%,20µM*,5%,3e-08M*,>77,3.4e-08M*
COc1ccc(C2C(C(=O)c3ccco3)=C(O)C(=O)N2CCc2ccccc2)cc1OC (stereo not given),-2%,23%,1%,i,>77,i
CCOc1cc(S(=O)(=O)N2CCN(Cc3ccccc3)CC2)ccc1Br,-2%,15%,-1%,i,i,i
COC(=O)Nc1ccc2c(c1)N(C(=O)CCN1CCOCC1)c1ccccc1S2,-5%,-1%,0%,5e-08M*,i,5.7e-08M*
COC(=O)c1ccc(NC(=O)c2ccc3c(c2)OCO3)cc1,9%,-9%,1%,i,>77,i
Cc1nc(SCC(=O)N2CCCc3ccccc32)c2oc3ccccc3c2n1,3%,6%,4%,?,>77,1.2e-08M*
C=C(C)CSc1nnc(-c2ccccc2)n1N,?,2%,0%,i,>77,i

# Assay outcomes as filed in PubChem BioAssay.
